# From PubChem BioAssay AID488841 (Sanford-Burnham Center for Chemical Genomics, 2010)
# Screen size: about 1,400 compounds; about 380 (27%) were called active.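 How the source made its calls: active means mean inhibition above 50% across duplicate retests at 10 µM; inactive means the rest.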 The list shows a part of the results.
# Experiment: inhibition of NALP1/ASC/caspase-1 reporter signal in yeast, confirmation, NALP1 inhibitor project, S. cerevisiae, luminescence, single concentration (AID 488841);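 further: plate controls were DMSO in galactose medium for no effect and cells in plain SD medium for full effect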
# Details: S. cerevisiae NALP1/ASC/Caspase-1 reporter, beta-gal luminescence; at 10 µM; active compounds read high
row,Structure (SMILES),inhibition
1,O=C(O)c1ccccc1SC1CC(=O)N(c2ccccc2)C1=O (stereo not drawn),37.8% (inactive)
2,Cc1cccc(C)c1C(OCCN(C)C)C1CCCCC1 (stereo not drawn),37% (inactive)
3,Cc1ccc(-c2csc3ncnc(Oc4cccc5ccc(C)nc45)c23)cc1,19.6% (inactive)
4,Cn1c(=O)c([N+](=O)[O-])c(-n2cnc3ccccc32)c2ccccc21,37% (inactive)
5,Clc1ccc(OCCN2CCCCC2)cc1Cl,39.4% (inactive)
6,O=S(=O)(CC12C3C4C5C1C2C(Br)(C43)C51OCCO1)c1ccccc1 (stereo not drawn),40% (inactive)
7,CC1CCCC(NC(=O)C2CCN(S(=O)(=O)N3CCCCC3)CC2)C1C (stereo not drawn),26.3% (inactive)
8,CC1CN(S(=O)(=O)c2ccc(C(=O)Nc3nc(-c4cc5ccccc5o4)cs3)cc2)CC(C)O1 (stereo not drawn),30.1% (inactive)
9,COC(=O)/C=C/C(=O)Nc1cccc(C(F)(F)F)c1,56.3% (active)
10,COC(=O)c1sccc1N/N=C(\C)c1ccc(F)c(Cl)c1,22.3% (inactive)
11,CCOc1c(Cl)cc(CNCC(C)C)cc1OC,32.7% (inactive)
12,O=C1CC(Sc2nnnn2-c2ccccc2)C(=O)N1c1cccc(Cl)c1 (stereo not drawn),59.5% (active)
13,CN1CCN(C2=C(Cl)C(=O)C(c3cnc(N4CCCCC4)s3)=C(Cl)C2=O)CC1,29.9% (inactive)
14,COc1cc(C)ccc1OCCOCCOc1ccc([N+](=O)[O-])cc1,53.3% (active)
15,CCOc1oc(-c2ccc(OC)cc2)nc1C(F)(F)F,24.1% (inactive)
16,CCCc1ccc(-c2c(C)sc(N)c2C#N)cc1,39% (inactive)
17,CC(=O)N1CC[n+]2c(-c3ccc(Cl)cc3Cl)csc21,19.1% (inactive)
18,O=C(Nc1nc(-c2ccco2)c(-c2ccco2)s1)C1CCC1,39% (inactive)
19,COc1ccc(/C=C2\SC(N3CCc4ccccc4C3)=NC2=O)cc1,69.8% (active)
20,CC1=NNC(=O)/C1=C\c1cn(-c2ccccc2)nc1-c1cccs1,62.4% (active)
21,CC1=CC(C)(C)Nc2ccc(OC(=O)C(C)N3C(=O)c4ccccc4C3=O)cc21 (stereo not drawn),32.8% (inactive)
22,Cc1cc(C=C2C(=O)c3ccccc3C2=O)c(C)n1C,39% (inactive)
23,CCCCN(C)C(=O)c1nc2ccccn2c1CNCCCn1ncc2ccccc21,16.4% (inactive)
24,COc1ccc(C2=NN3C(=O)c4c(ccc(OC)c4OC)C3C2)cc1 (stereo not drawn),37.6% (inactive)
25,COC(=O)Nc1nc(C)c(C(=O)c2ccccc2)s1,44.9% (inactive)
26,Cc1ccc2occ(C(=O)c3ccco3)c(=O)c2c1,58.4% (active)
27,CCSc1nnc(-c2cnn(-c3ccccc3)c2-n2cccc2)n1C,26.1% (inactive)
28,COC(=O)c1ccc(Cn2cnc3c(cnn3-c3ccc(Cl)cc3)c2=O)o1,34.6% (inactive)
